For assay [1], the target named is Thyrotropin-releasing hormone receptor (Homo sapiens) (UniProt P34981). Nature of the assay: qHTS assay to identify small molecule agonists of the thyrotropin-releasing hormone receptor (TRHR) signaling pathway (AID 1346891; calls by dose curve; also: series mostly up to about 58 µM). Put shortly: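 TRHR-expressing HEK293 cells were plated 18 h at 37 °C/5% CO2, loaded with calcium dye 2 h at 37 °C, then given compound in DMSO; fluorescence was read kinetically for 3 min at 1 s intervals.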
Sequence of Thyrotropin-releasing hormone receptor (Homo sapiens) (P34981 whole entry, looked up): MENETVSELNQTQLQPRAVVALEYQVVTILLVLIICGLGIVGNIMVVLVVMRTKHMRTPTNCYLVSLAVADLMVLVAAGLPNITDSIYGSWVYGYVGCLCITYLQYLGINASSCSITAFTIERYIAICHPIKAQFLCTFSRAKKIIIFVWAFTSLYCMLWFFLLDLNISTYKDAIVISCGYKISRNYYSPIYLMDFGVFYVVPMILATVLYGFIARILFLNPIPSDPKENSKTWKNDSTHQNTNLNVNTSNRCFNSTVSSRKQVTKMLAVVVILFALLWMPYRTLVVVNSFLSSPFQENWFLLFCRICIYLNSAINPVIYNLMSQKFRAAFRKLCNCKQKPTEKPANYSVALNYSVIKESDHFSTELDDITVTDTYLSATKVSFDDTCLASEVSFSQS
(qHTS replaces the single test concentration by a dilution series.)

The nature of assay [2]: Caspase-3/7 induction in HepG2 cells by small molecules, qHTS assay (AID 1346978). Also: nearly all actives have a fitted effect of over 15% in size. Put shortly:
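Wild-type HepG2 cells, 2,000/well, settled 5 hr at 37 C and 5% CO2, then compound-treated for 17 hr; caspase-3/7 activity read by luminescent Caspase-Glo 3/7 after 30 min at room temperature.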

Assay [3] can be described thus: Caspase-3/7 induction in CHO-K1 cells by small molecules, qHTS cell viability counter screen (AID 1346979). Also: nearly all actives have a fitted effect of over 35% in size. Also: potency is read from the fitted curve at half-maximal effect. Put shortly: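 Wild-type CHO-K1 cells were seeded at 1,500 per well, rested 5hr at 37 C, then exposed to compounds in DMSO. After 16hr, CellTiter-Fluor reagent was added and fluorescence read 1hr later as the viability measure.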
A short description of assay [4]: Caspase-3/7 induction in CHO-K1 cells by small molecules, qHTS assay (AID 1346980). Also: nearly all actives have a fitted effect of over 15% in size. Put shortly:
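Wild-type CHO-K1 cells exposed to compounds for 17hr at 37 C, 5% CO2. Caspase-3/7 activity then measured by Caspase-Glo 3/7 luminescence after 30min at room temperature.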

Assay [5] can be described thus: Caspase-3/7 induction in HepG2 cells by small molecules, qHTS cell viability counter screen (AID 1346981). Also: nearly all actives have a fitted effect of over 30% in size. Also: potency is read from the fitted curve at half-maximal effect. The essentials: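 Multiplexed with the caspase-3/7 assay: HepG2 cells, 16 hr compound treatment, CellTiter-Fluor viability detection by fluorescence.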
For assay [6], the target named is Nuclear receptor subfamily 1 group I member 2 (Homo sapiens) (UniProt O75469). Nature of the assay: Human pregnane X receptor (PXR) small molecule agonists, qHTS assay (AID 1346982). Also: nearly all actives have a fitted effect of over 35% in size. Also: potency is read from the fitted curve at half-maximal effect. Put shortly: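 We seeded PXR-Luc HepG2 cells in assay medium containing 5% charcoal-stripped FBS, added compounds 5 hr later, incubated 24 hr, and read luminescence with ONE-Glo reagent.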
Sequence of Nuclear receptor subfamily 1 group I member 2 (Homo sapiens) (O75469 whole entry, looked up): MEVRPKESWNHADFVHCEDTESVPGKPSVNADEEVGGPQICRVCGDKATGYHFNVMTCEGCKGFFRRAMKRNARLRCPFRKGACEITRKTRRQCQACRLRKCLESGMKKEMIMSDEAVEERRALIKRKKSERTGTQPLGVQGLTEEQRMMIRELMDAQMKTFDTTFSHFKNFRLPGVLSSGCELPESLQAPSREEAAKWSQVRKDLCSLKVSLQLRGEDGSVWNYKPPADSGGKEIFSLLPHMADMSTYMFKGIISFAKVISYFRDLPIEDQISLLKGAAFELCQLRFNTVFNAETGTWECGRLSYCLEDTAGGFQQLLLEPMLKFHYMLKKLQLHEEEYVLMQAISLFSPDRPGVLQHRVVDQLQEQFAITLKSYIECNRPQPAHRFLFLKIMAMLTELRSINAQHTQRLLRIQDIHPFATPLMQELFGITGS

For assay [7], the target named is Cytochrome P450 2D6 (Homo sapiens) (UniProt P10635). Nature of the assay: Cytochrome P450 Family 2 Subfamily D Member 6 (CYP2D6) small molecule antagonists: luciferase reporter qHTS assay (AID 1671196). Also: nearly all actives have a fitted effect of over 50% in size. Also: potency is read from the fitted curve at half-maximal effect. As to activity change, negative = inhibition: series mostly up to about 120 µM. Put shortly: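 Luminescence (RLU), read 20 min after detection reagent, indicated CYP2D6 conversion of proluciferin to luciferin during a 1 h NADPH-dependent reaction at room temperature.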
Sequence of Cytochrome P450 2D6 (Homo sapiens) (P10635 whole entry, looked up): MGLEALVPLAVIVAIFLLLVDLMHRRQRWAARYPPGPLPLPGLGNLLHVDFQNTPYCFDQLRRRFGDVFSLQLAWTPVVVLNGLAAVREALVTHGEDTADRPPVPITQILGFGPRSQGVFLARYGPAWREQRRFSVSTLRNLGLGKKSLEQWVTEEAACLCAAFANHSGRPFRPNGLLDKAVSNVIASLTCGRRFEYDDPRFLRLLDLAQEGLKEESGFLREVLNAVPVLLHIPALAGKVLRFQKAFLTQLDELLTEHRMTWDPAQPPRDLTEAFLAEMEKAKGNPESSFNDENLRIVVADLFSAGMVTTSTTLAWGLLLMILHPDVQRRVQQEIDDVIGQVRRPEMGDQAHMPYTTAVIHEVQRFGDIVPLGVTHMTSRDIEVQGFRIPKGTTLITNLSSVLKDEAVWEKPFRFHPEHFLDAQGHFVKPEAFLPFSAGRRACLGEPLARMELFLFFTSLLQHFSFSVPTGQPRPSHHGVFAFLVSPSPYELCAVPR

In assay [8] the target is Cytochrome P450 2C19 (Homo sapiens) (UniProt P33261). Nature of the assay: Cytochrome P450 Family 2 Subfamily C Member 19 (CYP2C19) small molecule antagonists: luciferase reporter qHTS assay (AID 1671197). Also: nearly all actives have a fitted effect of over 65% in size. Also: potency is read from the fitted curve at half-maximal effect. As to activity change, negative = inhibition: series mostly up to about 120 µM. Put shortly: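 Enzyme-substrate mix with proluciferin substrate (P450-Glo CYP2C19 system) preincubated with compounds 10 min at room temperature; NADPH regeneration solution added, 37C for 1 h; detection reagent stops reaction, luminescence read after 20 min. Ketoconazole positive control.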
Sequence of Cytochrome P450 2C19 (Homo sapiens) (P33261 whole entry, looked up): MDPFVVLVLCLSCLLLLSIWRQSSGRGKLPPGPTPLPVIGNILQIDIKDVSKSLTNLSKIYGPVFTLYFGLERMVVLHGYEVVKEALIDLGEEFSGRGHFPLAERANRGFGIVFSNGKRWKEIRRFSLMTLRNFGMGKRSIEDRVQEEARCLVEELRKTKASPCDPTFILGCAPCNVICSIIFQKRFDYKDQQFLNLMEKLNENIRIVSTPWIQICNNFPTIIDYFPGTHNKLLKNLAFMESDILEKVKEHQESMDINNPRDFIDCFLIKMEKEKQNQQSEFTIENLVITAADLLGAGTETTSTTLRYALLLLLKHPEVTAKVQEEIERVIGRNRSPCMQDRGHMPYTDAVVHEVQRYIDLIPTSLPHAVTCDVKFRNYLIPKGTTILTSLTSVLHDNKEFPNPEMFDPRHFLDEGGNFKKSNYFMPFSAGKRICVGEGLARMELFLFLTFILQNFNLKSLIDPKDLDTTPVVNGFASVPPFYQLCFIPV
(Reporter assays use an easily measured gene product as a stand-in for the process of interest.)

Assay [9] deals with Cytochrome P450 2C9 (Homo sapiens) (UniProt P11712). Nature of the assay: Cytochrome P450 Family 2 Subfamily C Member 9 (CYP2C9) small molecule antagonists: luciferase reporter qHTS assay (AID 1671198). Also: nearly all actives have a fitted effect of over 50% in size. Also: potency is read from the fitted curve at half-maximal effect. As to activity change, negative = inhibition: series mostly up to about 120 µM. The essentials: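 P450-Glo proluciferin substrate with CYP2C9 enzyme; 10 min RT preincubation, then NADPH regeneration 1 h at 37C; luciferin detection reagent 20 min RT, luminescence in relative luminescence units.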
Sequence of Cytochrome P450 2C9 (Homo sapiens) (P11712 whole entry, looked up): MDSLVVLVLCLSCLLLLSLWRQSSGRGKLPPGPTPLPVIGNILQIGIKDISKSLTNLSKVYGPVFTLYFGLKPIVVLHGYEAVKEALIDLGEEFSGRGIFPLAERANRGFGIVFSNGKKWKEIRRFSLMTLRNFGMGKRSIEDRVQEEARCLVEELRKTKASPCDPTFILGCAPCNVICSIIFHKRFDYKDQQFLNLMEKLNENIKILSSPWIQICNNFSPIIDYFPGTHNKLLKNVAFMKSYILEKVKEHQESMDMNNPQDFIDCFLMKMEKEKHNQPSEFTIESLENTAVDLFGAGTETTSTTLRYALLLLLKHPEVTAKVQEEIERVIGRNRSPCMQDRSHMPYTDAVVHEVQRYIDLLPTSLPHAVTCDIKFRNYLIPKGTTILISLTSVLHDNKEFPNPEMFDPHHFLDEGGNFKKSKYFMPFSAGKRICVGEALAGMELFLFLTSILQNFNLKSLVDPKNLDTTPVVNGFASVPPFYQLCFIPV

In assay [10] the target is Voltage-gated inwardly rectifying potassium channel KCNH2 (Homo sapiens) (UniProt Q12809). Nature of the assay: Human Ether-a-go-go-Related Gene (hERG) channel small molecule antagonists: fluorescence cell-based qHTS assay (AID 1671200).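 Also: hERG-expressing U2OS cells given a thallium stimulus after FluxOR II dye loading; series mostly up to about 77 µM; nearly all actives have a fitted effect of over 50% in size.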 Put shortly: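 U2OS cells expressing the channel were plated at 1000 cells/well, incubated overnight at 37 C, then loaded with FluxOR II thallium-sensitive dye for 1 h at room temperature in the dark, with a further 10 min at room temperature before stimulation.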
Sequence of Voltage-gated inwardly rectifying potassium channel KCNH2 (Homo sapiens) (Q12809 whole entry, looked up): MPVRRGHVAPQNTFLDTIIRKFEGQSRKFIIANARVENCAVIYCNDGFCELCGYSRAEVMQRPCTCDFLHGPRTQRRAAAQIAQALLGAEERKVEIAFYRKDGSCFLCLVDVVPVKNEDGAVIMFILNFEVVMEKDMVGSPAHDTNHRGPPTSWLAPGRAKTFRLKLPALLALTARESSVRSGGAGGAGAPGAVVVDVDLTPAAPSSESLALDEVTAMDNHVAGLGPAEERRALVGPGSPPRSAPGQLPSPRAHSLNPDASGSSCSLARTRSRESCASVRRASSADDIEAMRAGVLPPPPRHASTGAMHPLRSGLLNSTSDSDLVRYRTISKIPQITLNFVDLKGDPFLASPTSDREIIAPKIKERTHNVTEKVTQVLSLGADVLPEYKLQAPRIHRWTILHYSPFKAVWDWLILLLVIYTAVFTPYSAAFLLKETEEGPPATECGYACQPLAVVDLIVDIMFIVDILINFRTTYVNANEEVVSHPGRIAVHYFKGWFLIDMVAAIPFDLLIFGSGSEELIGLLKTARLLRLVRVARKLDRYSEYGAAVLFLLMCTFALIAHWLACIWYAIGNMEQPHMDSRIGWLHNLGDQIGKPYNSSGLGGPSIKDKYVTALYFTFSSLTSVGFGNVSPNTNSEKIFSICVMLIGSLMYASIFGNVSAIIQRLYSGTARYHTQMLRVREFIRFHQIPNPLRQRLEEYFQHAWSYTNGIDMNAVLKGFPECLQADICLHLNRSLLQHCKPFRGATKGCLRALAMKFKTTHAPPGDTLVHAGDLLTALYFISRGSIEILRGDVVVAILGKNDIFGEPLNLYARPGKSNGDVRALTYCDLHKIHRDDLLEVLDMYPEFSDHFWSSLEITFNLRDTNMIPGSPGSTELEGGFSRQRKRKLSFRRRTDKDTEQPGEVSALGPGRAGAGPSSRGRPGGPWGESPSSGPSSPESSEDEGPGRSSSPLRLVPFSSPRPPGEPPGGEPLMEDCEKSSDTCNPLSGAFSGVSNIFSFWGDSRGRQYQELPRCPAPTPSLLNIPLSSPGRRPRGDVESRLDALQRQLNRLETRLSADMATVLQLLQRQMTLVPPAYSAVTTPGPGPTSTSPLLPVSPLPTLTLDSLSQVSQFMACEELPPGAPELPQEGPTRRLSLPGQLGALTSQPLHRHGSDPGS

In assay [11] the target is Cytochrome P450 3A4 (Homo sapiens) (UniProt P08684). Nature of the assay: Cytochrome P450 Family 3 Subfamily A Member 4 (CYP3A4) small molecule antagonists: luciferase reporter qHTS assay (AID 1671201). Also: nearly all actives have a fitted effect of over 50% in size. Also: potency is read from the fitted curve at half-maximal effect. As to activity change, negative = inhibition: series mostly up to about 120 µM. The essentials:
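P450-Glo CYP3A4 system with proluciferin substrate; compounds preincubated 10 min RT with enzyme-substrate mix, then NADPH regeneration added for 1 h RT. Detection reagent 20 min, luminescence read as relative luminescence units.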

Assay [12] can be described thus: Human pregnane X receptor (PXR) small molecule agonists, qHTS cell viability counter screen (AID 1346977). Also: nearly all actives have a fitted effect of over 50% in size. Also: potency is read from the fitted curve at half-maximal effect. The essentials:
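PXR-Luc HepG2 cells in medium with 5% charcoal-stripped FBS were pre-incubated 5hr, then exposed to compounds for 24hr at 37C. Viability was read in the same wells by CellTiter-Fluor fluorescence, reagent added after 23hr with a 1hr incubation.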

The target in assay [13] is Nuclear receptor subfamily 1 group I member 2 (Rattus norvegicus) (UniProt Q9R1A7). Nature of the assay: Rat pregnane X receptor (rPXR) activation by small molecules, qHTS assay (AID 1346983). Also: nearly all actives have a fitted effect of over 20% in size. The settings on record: rPXR luciferase reporter cells, One-Glo luminescence, 24 h; max activation: stronger effect = higher value. Put shortly:
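Cell-based rPXR activation assay: rPXR cells, 2,000 per well, rested 5hr at 37 C, then exposed to compounds in DMSO for 24 hr at 37 C. Luciferase activity read by One-Glo luminescence after 30 min at room temperature.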

The target of assay [14] is Nuclear receptor subfamily 1 group I member 2 (Homo sapiens) (UniProt O75469). Nature of the assay: CYP3A4 induction through human pregnane X receptor (PXR) by small molecules, qHTS assay (AID 1346984). Also: nearly all actives have a fitted effect of over 40% in size. Put shortly:
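qHTS, concentration-response format: HepG2 DPX-2 line, PXR/CYP3A4-luc. Exposure 24 h, 37C. Substrate Luciferin-IPA 3uM final, 3 h. Detection One-Glo, 30 min RT.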

For assay [15] the target is unchanged. Nature of the assay: Human pregnane X receptor (PXR) activation by small molecules, qHTS assay (AID 1346985). Also: nearly all actives have a fitted effect of over 40% in size. The essentials:
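DPX-2 cells (HepG2 co-transfected with a PXR response element and a CYP3A4-promoter luciferase construct) were seeded at 2,000 per well, rested 5 hr at 37C, then exposed to DMSO-dissolved compounds for 24 hr. Activation was read as luciferase luminescence.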

The target of assay [16] is Cytochrome P450 1A2 (Homo sapiens) (UniProt P05177). Nature of the assay: Cytochrome P450 Family 1 Subfamily A Member 2 (CYP1A2) small molecule antagonists: luciferase reporter qHTS assay (AID 1671199). Also: nearly all actives have a fitted effect of over 50% in size. Also: potency is read from the fitted curve at half-maximal effect. As to activity change, negative = inhibition: series mostly up to about 120 µM. Put shortly:
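CYP1A2 turnover of a luminogenic substrate was quantified after 1 h with NADPH regeneration at room temperature. Furafylline served as positive control.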

“And” between values parts separate entries of the source, which are not always exact repeats. Equal entries are not always repeated. Results filed as inconclusive are left out. Where a structure was tested more than once in an assay, its records may differ in their call. The source made the active and inactive calls. Unless noted, calls follow the shape of the dose curve; as a rule, active = well fitted curve in the direction sought with a large enough effect in the repeat runs; inconclusive = weak or mixed curves; inactive = no such curve, though single readings can be large; an effect the other way counts as inactive or inconclusive.
% is scaled to controls: 0 for no effect and ±100 for the full control effect.

Sequence of Nuclear receptor subfamily 1 group I member 2 (Rattus norvegicus) (Q9R1A7 whole entry, looked up): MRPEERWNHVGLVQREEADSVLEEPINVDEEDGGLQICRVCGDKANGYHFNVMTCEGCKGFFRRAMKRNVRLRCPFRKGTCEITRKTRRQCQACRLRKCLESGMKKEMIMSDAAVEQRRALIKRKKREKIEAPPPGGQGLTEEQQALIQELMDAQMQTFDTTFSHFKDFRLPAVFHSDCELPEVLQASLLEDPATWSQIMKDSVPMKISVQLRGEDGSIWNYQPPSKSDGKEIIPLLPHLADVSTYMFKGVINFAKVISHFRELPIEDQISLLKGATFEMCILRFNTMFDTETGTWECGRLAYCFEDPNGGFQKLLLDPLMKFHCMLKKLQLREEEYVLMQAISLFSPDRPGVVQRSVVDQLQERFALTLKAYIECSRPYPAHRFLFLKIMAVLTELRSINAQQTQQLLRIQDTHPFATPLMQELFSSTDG
Sequence of Cytochrome P450 3A4 (Homo sapiens) (P08684 whole entry, looked up): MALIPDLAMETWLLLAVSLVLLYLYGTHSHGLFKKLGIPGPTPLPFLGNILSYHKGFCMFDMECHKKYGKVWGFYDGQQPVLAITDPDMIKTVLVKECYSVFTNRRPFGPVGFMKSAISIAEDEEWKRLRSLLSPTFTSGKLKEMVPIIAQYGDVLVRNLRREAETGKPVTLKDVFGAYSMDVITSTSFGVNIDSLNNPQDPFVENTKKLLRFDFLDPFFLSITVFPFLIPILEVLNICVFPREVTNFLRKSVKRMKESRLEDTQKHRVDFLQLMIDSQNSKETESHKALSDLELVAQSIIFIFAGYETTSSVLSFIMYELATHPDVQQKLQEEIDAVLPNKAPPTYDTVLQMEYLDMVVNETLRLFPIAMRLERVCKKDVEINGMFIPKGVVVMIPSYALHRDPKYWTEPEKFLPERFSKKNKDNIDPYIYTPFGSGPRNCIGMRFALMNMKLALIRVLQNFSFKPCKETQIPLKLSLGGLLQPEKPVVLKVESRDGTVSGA
Sequence of Cytochrome P450 1A2 (Homo sapiens) (P05177 whole entry, looked up): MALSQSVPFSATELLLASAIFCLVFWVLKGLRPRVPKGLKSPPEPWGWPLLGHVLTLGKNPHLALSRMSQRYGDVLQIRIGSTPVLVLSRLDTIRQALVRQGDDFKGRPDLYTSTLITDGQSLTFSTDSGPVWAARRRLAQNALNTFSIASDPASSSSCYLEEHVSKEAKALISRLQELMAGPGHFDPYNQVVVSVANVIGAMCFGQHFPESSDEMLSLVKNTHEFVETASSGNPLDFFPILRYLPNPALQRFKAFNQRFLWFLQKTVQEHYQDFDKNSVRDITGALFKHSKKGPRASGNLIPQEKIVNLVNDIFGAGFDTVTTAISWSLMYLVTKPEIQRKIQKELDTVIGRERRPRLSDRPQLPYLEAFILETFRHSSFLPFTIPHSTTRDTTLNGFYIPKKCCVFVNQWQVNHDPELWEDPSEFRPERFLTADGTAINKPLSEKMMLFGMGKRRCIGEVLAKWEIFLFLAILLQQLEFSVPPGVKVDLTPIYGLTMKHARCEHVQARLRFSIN

Consider `CC[Si](OC(C)=O)(OC(C)=O)OC(C)=O`, for which the Potency entry in assay [1], in assay [2], in [3], in assay [4], in assay [5] and in [10] was “inactive” in each case. In addition, the Potency is 48.5 µM (active) and 48.6 µM (active) in assay [6]; 35.6 µM (active) in [7]; 50.2 µM (active) and inactive in [8]; 71 µM (active) and inactive in [9]; 3.17 µM (active) and 35.6 µM (active) in assay [11].

`C=C1CC[C@H](O)CC1=C/C=C1\CCC[C@]2(C)[C@@H]([C@H](C)/C=C/[C@H](C)C(C)C)CC[C@@H]12`: the Potency entry in assay [12], in assay [2] and in [10] was “inactive” in each case. Also, the Potency in assay [3] was 54 µM (active) and 48.6 µM (active); in assay [6] it was 34.1 µM (active) and 30.6 µM (active); in assay [8] it was 35.3 µM (active) and 25.2 µM (active). Moreover, the max activation in assay [13] is -1.33% (inactive). For the same molecule, the call in assay [14] and in [15] was inactive.

On to `NCc1cccc(CN)c1`, for which the Potency result in assay [1], in assay [2], in [3], in [4], in [5] and in assay [10] was “inactive” throughout. For the same molecule, the Potency in assay [7] is 580 nM (active) and 35.6 µM (active); in [8] it was 36.6 µM (active) and 31.7 µM (active); in [9], 36.6 µM (active) and 39.9 µM (active); in assay [16], 35.6 µM (active); in assay [11] it was 36.6 µM (active) and 2.83 µM (active).

Take `CS(=O)(=O)Nc1ccc([N+](=O)[O-])cc1Oc1ccccc1`: the Potency result in assay [1], in assay [2], in assay [4] and in assay [10] was “inactive” throughout. The Potency in assay [3] is 54.5 µM (active); in assay [5], 54.5 µM (active) and 29.8 µM (active). For the same molecule, in assay [13], the max activation was -5.28% (inactive).

As to `COCC(=O)O`, the Potency result in [12], in assay [2], in assay [3], in assay [4], in [5] and in [6] was “inactive” in each case. Besides, the Potency result in assay [7], in assay [9], in [16], in assay [10] and in assay [11] was “inactive” each time. Also, the Potency in assay [8] is 73 µM (active) and inactive.

As to `Nc1c(S(=O)(=O)O)cc(Br)c2c1C(=O)c1ccccc1C2=O`, the Potency in assay [12] was 31.3 µM (active) and 27.3 µM (active); in [3], 48.6 µM (active); in assay [5], “inactive and 48.6 µM (active)”; in assay [6], “inactive and 48.6 µM (active)”; in [9], 16.3 µM (active) and 7.96 µM (active); in assay [16], 3.24 µM (active) and 2 µM (active). Also, the Potency result in [2], in assay [4], in assay [7], in [8], in assay [10] and in assay [11] was “inactive” throughout.

As for `Nc1nc2ncc(CNc3ccc(C(=O)N[C@@H](CCC(=O)O)C(=O)O)cc3)nc2c(=O)[nH]1`, the Potency entry in assay [12], in assay [2], in assay [3], in [4], in [5] and in assay [6] was “inactive” in each case. The Potency result in assay [7], in [9], in assay [10] and in [11] was “inactive” throughout. Also, the max activation in assay [13] is -0.844% (inactive). Further, the call in assay [14] and in assay [15] was inactive. Further, in assay [8], the Potency was 56.4 µM (active) and inactive.

Take `O=c1c(-c2ccc(O)cc2)coc2cc(O)ccc12`: the Potency entry in [12], in assay [2], in [3], in assay [4], in assay [5] and in assay [7] was “inactive” throughout. For the same molecule, in assay [10], the Potency entry is “inactive”. Moreover, the Potency is 30.3 µM (active) and 13.7 µM (active) in assay [6]; 49.8 µM (active) in [8]; 280 nM (active) and 159 nM (active) in assay [9].

In the case of `CCCCCCOC(C)=O`, the Potency entry in [12], in assay [2], in [3], in assay [4], in assay [5] and in [6] was “inactive” throughout. Also, the Potency entry in assay [7], in assay [8], in assay [9], in assay [16], in assay [10] and in assay [11] was “inactive” in each case.

With `NCCNCCNCCNCCN`, the Potency result in assay [2], in assay [3], in [4], in [5], in assay [6] and in assay [10] was “inactive” in each case. Moreover, the Potency entry in assay [11] is “inactive”. Further, the max activation in assay [13] is -4.35% (inactive). The molecule was called inactive in [14] and in assay [15]. For the same molecule, the Potency in assay [7] and in assay [8] was 63 µM (active) throughout. The results for the activity change, negative = inhibition in assay [7], in assay [8] and in [9] were -26.4% [at 10.5 µM] (inactive), 36.2% [at 10.5 µM] (inactive) and 8.07% [at 10.5 µM] (inactive), respectively.

Regarding `C[C@@H](O)[C@H]1C(=O)N2C(C(=O)O)=C(S[C@@H]3CN[C@H](C(=O)N(C)C)C3)[C@H](C)[C@H]12`, the Potency entry in assay [2], in assay [3], in assay [4], in [5], in assay [6] and in assay [8] was “inactive” in each case. The Potency result in [10] and in [11] was “inactive” each time. The max activation in assay [13] was -2.7% (inactive). In addition, the molecule was called inactive in assay [14] and in assay [15]. The Potency in assay [7] is 17.4 µM (active) and inactive.

Regarding `OCC1CCCO1` (configuration not stated), the Potency result in assay [1], in assay [2], in assay [3], in assay [4], in assay [5] and in assay [6] was “inactive” each time. In addition, the Potency result in [7], in [16], in [10] and in [11] was “inactive” throughout. For the same molecule, the Potency in assay [8] is 40.7 µM (active) and inactive.

On to `O=[N+]([O-])c1cc(N(CCO)CCO)ccc1NCCO`, for which the Potency result in assay [2], in assay [4], in assay [6] and in [10] was “inactive” in each case. Besides, the Potency in assay [3] was 27.3 µM (active) and 30.6 µM (active); in assay [5], 30.6 µM (active) and 48.6 µM (active); in assay [7] it was 39.8 µM (active) and 31.7 µM (active); in assay [8], 22.4 µM (active) and 39.9 µM (active); in assay [9], 35.5 µM (active) and 39.9 µM (active); in [16] it was 35.5 µM (active) and 35.6 µM (active). Moreover, in assay [11], the Potency is 35.5 µM (active) and 39.9 µM (active).

(Values after PubChem BioAssay (Tox21).)
